Assay outcomes (PubChem)
ugtP null kill = compounds lethal to S. aureus RN4220 ugtP deletion mutant | growth inhibition, % (test concentration not listed) | OD600 growth, 16 h | actives 0.54% (n = 330,000) | AID 1259309; in the data active means growth inhibition above about 68%;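 further: plate controls were untreated wells for no effect and antibiotic for full effect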
SSB-PriA inh = K. pneumoniae PriA-SSBct interaction inhibition | AlphaScreen SSBct-PriA binding, biotinylated peptide | inhibition, % at 33 µM | actives 0.6% (n = 430,000); in the data active means inhibition mostly above about 37%, no sharp cut-off; inactive means mostly below about 20%;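 further: plate controls were negative control peptide for no effect and reference peptide for full effect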
Mtb hypoxia inh = inhibitors of hypoxia-regulated fluorescent reporter in Mycobacterium tuberculosis; fluorescence inhibition, % (test concentration not listed); actives 0.1% (n = 300,000); AID 1159583; M. tuberculosis hypoxia-regulated fluorescent reporter, fluorescence; in the data active means fluorescence inhibition mostly above about 23%, no sharp cut-off; inactive means mostly below about 17%
Sa RN4220 lethal = kills Staphylococcus aureus RN4220; S. aureus RN4220 growth, OD600, 16 h; inhibition, % (concentration not given with the values); actives 0.33% (n = 330,000); AID 1259311; in the data active means inhibition above about 85%;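 further: plate controls were untreated cells for no effect and reference antibiotic for full effect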
Mtb bLac sens = beta-lactam sensitization of Mtb H37Rv | actives 0.27% (n = 330,000) | inhibition, % at 25 µM | M. tuberculosis H37Rv growth with meropenem, percent inhibition; call rule not given here;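 further: growth measured after seven days incubation then overnight dye step; 0% = bacteria only wells and 100% = bacteria with antibiotic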
* marks the source's active call; other numbers are inactive results; ? = inconclusive; · = no result given; ! = a repeat was not active. A selection: hits, their analogues and other compounds. The true share with any hit is near 1%.

SMILES | ugtP null kill | SSB-PriA inh | Mtb hypoxia inh | Sa RN4220 lethal | Mtb bLac sens
Oc1ccccc1N=Cc1ccc[nH]1 | -1 | 0 | 81* | 12 | 99
COc1ccccc1C(=O)NC(=S)Nc1cccc2cc(O)ccc12 | -18 | 42* | -6 | -4 | 38
Fc1ccccc1-c1nc(NC2CCCC2)c2ccccc2n1 | 9 | -21 | -7 | -5 | 13
O=C(Nc1ccc(-c2ccc3nnc(-c4ccccn4)n3n2)cc1)c1cccnc1Cl | · | 87* | · | · | ·
COc1ccc([N+](=O)[O-])cc1NC(=S)NC(C)=O | 4 | -2 | 7 | 3 | 18
Oc1ccc(-c2nccc(-c3ccccn3)n2)cc1 | 1 | 1 | 2 | 9 | 9
CC(NC(=O)C(=O)NCC1(c2cccs2)CCOCC1)c1ccccc1 (stereo not given) | · | -4 | · | · | ·
Cn1c(=O)c2c(nc(NCc3ccc4c(c3)OCO4)n2Cc2ccccc2Cl)n(C)c1=O | 4 | -7 | 8 | 2 | 3
CC(C)Nc1nc(C#N)nc(NC(C)C)n1 | -5 | 42* | 5 | -1 | 3
O=c1c2ccccc2n2c(SCc3cccc(C(F)(F)F)c3)nnc2n1Cc1ccccc1 | · | -12 | · | · | ·
O=C(Nc1nnc(-c2ccc(Br)cc2)o1)c1ccc(F)cc1 | · | 3 | · | · | ·
COc1ccccc1C(CNC(=O)CCSc1ccccc1)OC (stereo not given) | · | -21 | · | · | ·
Cn1cc(-c2cccc(Cl)c2)cc(C#N)c1=O | 8 | -7 | 6 | 6 | 3
COc1ccc(C)cc1Nc1n[n+](-c2ccccc2)c(-c2cc(OC)c(OC)cc2Br)s1 | · | 58* | · | · | 88
O=C(NC(=S)Nc1ccc(N2CCOCC2)cc1)c1ccc(Cl)cc1 | 87* | 6 | 26 | 3 | 3
COc1ccc(S(=O)(=O)N2CCN(CCNC(=O)c3ccccc3Br)CC2)cc1 | · | -8 | · | · | ·
Cc1ccc(C)c(Nc2c([N+](=O)[O-])cc(C(=O)N3CC(=O)Nc4ccccc43)cc2[N+](=O)[O-])c1 | -13 | 53* | 1 | 22 | 90
O=C(NCCn1ccn2nccc12)c1nc2ccccc2s1 | · | -18 | · | · | ·
Cc1ccc(-n2nnnc2SC(C(=O)c2c[nH]c3ccccc23)c2ccccc2)cc1 (stereo not given) | 90* | -11 | 2 | 65 | 3
CCCCn1c(NS(=O)(=O)c2ccc(F)cc2)c(S(=O)(=O)c2ccc(C)cc2)c2nc3ccccc3nc21 | · | 56* | · | · | ·
CSc1ccccc1NC(=O)C(=O)NC[C@@](O)(c1ccccc1)C1CC1 | · | -1 | · | · | ·
c1ccc(-c2noc(-c3ccccc3-c3ccccc3)n2)cc1 | 95* | -64 | · | -9 | 17
O=C(C1CC1)N1CCC(c2nnc(-c3ccco3)s2)CC1 | · | 6 | · | · | ·
O=C(O)c1ccc(N2CCc3ccccc32)c([N+](=O)[O-])c1 | 6 | -5 | 10 | 6 | -4
Cc1cc(NC(=O)C(=O)NCCc2ccc3c(c2)CCCN3C)c2ccccc2n1 | · | 42* | · | · | ·
SMILES | ugtP null kill | SSB-PriA inh | Mtb hypoxia inh | Sa RN4220 lethal | Mtb bLac sens
CCCCCc1cc(=O)oc2c(C(CCN3CCCCC3)c3ccc4c(c3)OCO4)c(OC)cc(OC)c12 (stereo not given) | 18 | 42* | · | 13 | 100
CCOC(=O)C1CCN(Cc2ccc(O)c3ncccc23)CC1 | -1 | 94* | 10 | 8 | -4
Cc1cc(C)c(O)c(CN(C)Cc2cc(Cl)cc(Cl)c2O)c1 | 86* | -7 | 2 | 100* | ·
Cc1cccc(OCCn2cnc(Cl)c2Cl)c1 | 5 | 40* | 2 | 2 | 0
Cc1cc(CCNC(=O)c2ccccc2F)on1 | · | -7 | · | · | ·
c1ccc(Nc2cccc(Nc3ccccc3)n2)cc1 | 7 | 72* | · | -11 | 24
Oc1ccc(N=Cc2c[nH]c3ccccc23)cc1 | · | 46* | · | · | ·
N#Cc1ccc(COCC2CCN(CC(=O)NC3CC3)CC2)cc1 | · | -17 | · | · | ·
COc1cc(Cl)c(C)cc1NC(=O)CCCOc1ccc(C)cc1C | · | -3 | · | · | ·
Cn1nc(CN(Cc2ccco2)S(=O)(=O)Cc2cc(F)ccc2F)c2c1CCC2 | · | -11 | · | · | ·
Cc1cc(C(F)F)nn1CC(=O)NC1CCCC1 | · | -13 | · | · | ?
O=S(=O)(/C=C/c1ccccc1)NCc1ccccc1-c1ccsc1 | · | -14 | · | · | ·
O=c1c(NCc2ccc(F)cc2)nccn1-c1ccc(Br)cc1 | · | -2 | · | · | ·
Cc1ccc(CNC(=O)CCc2c(C)nc3c(c(C)nn3-c3ccc(C)cc3)c2C)cc1 | 15 | -11 | 0 | 0 | 9
Oc1ccccc1-c1n[nH]c(-c2ccccn2)n1 | · | 94* | · | · | ·
CC1(C)SC2C(NC(=O)C3(N)CCCCC3)C(=O)N2C1C(=O)O (stereo not given) | 101* | -6 | 21 | 100* | ·
Nc1ccc2nc(CCCCCCCCc3nc4ccc(N)cc4[nH]3)[nH]c2c1 | 7 | 49* | 4 | 4 | 4
COc1ccc(-n2nnnc2CNC(=O)C(=O)c2c[nH]c3ccccc23)cc1 | 0 | 6 | 2 | 1 | -3
COc1ccc(Nc2ccc(S(=O)(=O)N3CCCCC3)cc2[N+](=O)[O-])cc1Cl | 4 | 49* | 6 | 10 | 44
COCCN1CCCc2ccc(NS(=O)(=O)c3ccc(F)cc3)cc21 | · | 20 | · | · | ·
Cc1cccc(-c2nnc(NC(=O)c3ccc(Cl)cc3)o2)c1 | 95* | 0 | 2 | 99* | ?
CCOc1ncccc1C(=O)Nc1cc2c(cc1Br)OCCO2 | 15 | -8 | 36* | 5 | 3
O=c1c2ccccc2oc2cc(-c3ccc4cc[nH]c4c3)ccc12 | 2 | -4 | 19 | 4 | -2
O=C(NCC1COC2(CCCC2)O1)c1cc2ccccc2oc1=O (stereo not given) | · | -3 | · | · | ·
CCCC1OC(c2cc3c(cc2Cl)OCO3)OCC1CC (stereo not given) | 85* | -48 | 1 | -1 | ·
SMILES | ugtP null kill | SSB-PriA inh | Mtb hypoxia inh | Sa RN4220 lethal | Mtb bLac sens
O=S(=O)(NC[C@H]1CCCN1c1ccccc1)c1cccc2ccccc12 | · | 32* | · | · | ·
Cc1ccc(CN2CCC(C(=O)Nc3cccc(-c4cccc(F)c4)c3)CC2)o1 | -2 | 4 | 3 | 3 | 9
Cc1ccc(OCc2ccc(-c3nc(C#N)c(N4CCCCC4)o3)o2)cc1 | · | 82* | · | · | ·
Cn1c(C=O)c(C#Cc2ccccc2)c2ccccc21 | 100* | -159 | 2 | -3 | 26
COc1ccc(OC)c(-c2cc(C(=O)NCc3cc(-c4ccco4)n(C)n3)n(C)n2)c1 | · | 12 | · | · | ·
O=C(CCc1ccc(Oc2cc([N+](=O)[O-])cc([N+](=O)[O-])c2)cc1)N1CCCCC1 | 8 | 45* | · | -1 | 99
CCCC(=O)Nc1cc(C)nn1-c1nc(CC)cc(=O)[nH]1 | · | 33 | · | · | ·
O=C(CSc1ncnc2c1cnn2-c1ccc(F)cc1)Nc1cc(C(F)(F)F)ccc1Cl | · | -10 | · | · | ·
COc1ccccc1C1=NN(C(=S)Nc2ccccc2)C(c2ccco2)C1 (stereo not given) | 17 | 39*! | -2 | 26 | 65
Cc1ccc(S(=O)(=O)/N=C2\C=C(Nc3ccc(O)cc3)C(=O)c3ccccc32)cc1 | 28 | · | 5 | 68 | 17
CC(=O)OCC1=C(C(=O)O)N2C(=O)[C@@H](NC(=O)Cc3ccccc3)[C@H]2SC1 | · | -2 | · | · | ·
Oc1cccc2ccc(N3CCCC3)nc12 | · | -2 | · | · | ·
